Here are results for 30 compounds from PubChem BioAssay (EPA / NIEHS).

Inconclusive results are not listed. Activity calls are given as the source filed them. How the source made its calls, unless noted: active means hit-call score of the fitted dose curve at least 0.9, where 1 is the maximum; inactive means score below 0.9.

Experiment [1] in a line: ATG_NF_kB_CIS: Attagene CIS-FACTORIAL HepG2 Assay for human Nuclear Factor Kappa B (NF-kB) (AID 2282991). Particulars: HepG2 Attagene cis-factorial NF-kB reporter mRNA; actives raise or lower the signal. In outline:
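Endogenous transcription factor activity in HepG2 was captured via cis-regulated reporter constructs; after 24 h dosing, reporter mRNA was reverse-transcribed, amplified, fluorescently labelled and sized by capillary electrophoresis, with activity fitted bidirectionally relative to DMSO.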

Experiment [2] in a line: ATG_NRF2_ARE_CIS: Attagene CIS-FACTORIAL HepG2 Assay for human Nuclear Factor Erythroid 2 Related Factor 2 (NFR2) response to Antioxidant Response Elements (ARE) (AID 2282992).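 On AC50: reporter mRNA level measured by RT-PCR and capillary electrophoresis fluorescence.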 Particulars: HepG2 Attagene ARE/NRF2 reporter, transcription factor activity; actives raise or lower the signal. The procedure, abridged: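 Cis-factorial assay: transfected HepG2 reporter library, 24 h dosing, mRNA readout via RT-PCR/CE; DMSO-referenced bidirectional analysis.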

A short description of experiment [3]: ATG_Oct_MLP_CIS: Attagene CIS-FACTORIAL HepG2 Assay for human Octamer-Binding Transcription Factor (Oct) (AID 2282993). Particulars: HepG2 Attagene cis-factorial Oct reporter, mRNA; actives raise or lower the signal. In outline: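 HepG2, transient MRTU transfection, cis promoter elements; 24 h dosing; RT-PCR/CE fluorescence read-out of reporter mRNA; fit both directions vs DMSO.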

Experiment [4] has as its target Cellular tumor antigen p53 (Homo sapiens) (UniProt P04637). The experiment in a line: ATG_p53_CIS: Attagene CIS-FACTORIAL HepG2 Assay for human p53 Transcription Factor (AID 2282994). Particulars: HepG2 p53 cis-element reporter, Attagene mRNA; actives raise or lower the signal. In outline:
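Using HepG2 hepatoma cells carrying cis-acting multiplexed reporters, mRNA induction is detected after a 24 h exposure. Gain- and loss-of-signal responses are fitted relative to DMSO-treated cells.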

For experiment [5], the target named is human Peroxisome Proliferator-activated Receptor alpha (PPARa), PPARA (gene 5465) (UniProt Q07869). Nature of the experiment: ATG_PPARa_TRANS: Attagene TRANS-FACTORIAL HepG2 Assay for human Peroxisome Proliferator-activated Receptor alpha (PPARa) (AID 2283001; active means hit-call score of the fitted dose curve at least 0.9, where 1 is the maximum;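 on AC50: potency for gain of reporter signal over DMSO so agonist or activator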). In outline: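 Read-out is fluorescence of reporter cDNA fragments resolved by capillary electrophoresis after RT-PCR. Human HepG2 liver cells carried transfected PPARa-Gal4 chimera and GAL4-UAS reporter units, treated 24 h; activity scored as increase over DMSO.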
human Peroxisome Proliferator-activated Receptor alpha (PPARa), PPARA (gene 5465), sequence (Q07869 whole entry, looked up, the tested form may be a part): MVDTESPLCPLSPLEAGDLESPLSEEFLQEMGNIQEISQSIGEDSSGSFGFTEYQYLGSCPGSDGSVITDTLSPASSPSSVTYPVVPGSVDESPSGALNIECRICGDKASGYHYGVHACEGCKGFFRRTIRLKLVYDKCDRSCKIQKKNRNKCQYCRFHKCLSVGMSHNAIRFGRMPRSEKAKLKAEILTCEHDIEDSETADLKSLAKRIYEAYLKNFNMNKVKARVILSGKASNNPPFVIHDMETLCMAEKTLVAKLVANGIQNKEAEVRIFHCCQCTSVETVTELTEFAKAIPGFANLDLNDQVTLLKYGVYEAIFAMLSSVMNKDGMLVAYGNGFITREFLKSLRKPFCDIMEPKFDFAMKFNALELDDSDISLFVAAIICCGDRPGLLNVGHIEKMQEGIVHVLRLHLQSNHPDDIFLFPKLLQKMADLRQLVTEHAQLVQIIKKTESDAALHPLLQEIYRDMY

Experiment [6] can be described thus: BSK_3C_TissueFactor: BioMAP Diversity Plus: 3C Assay for Tissue Factor Biomarker Activity (AID 2282997). Particulars: BioMAP 3C HUVEC, tissue factor biomarker readout; actives raise or lower the signal. In outline:
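HUVEC were treated 24 h, then surface tissue factor measured by ELISA and fitted bidirectionally against DMSO. Parallel SRB total-protein staining assessed overt cytotoxicity at the same time point.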

The nature of experiment [7]: BSK_3C_uPAR: BioMAP Diversity Plus: 3C Assay for Urokinase-type plasminogen activator receptor (uPAR) Biomarker Activity (AID 2282998). As to conditions: BioMAP 3C HUVEC, uPAR biomarker ELISA; actives raise or lower the signal. The procedure, abridged: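 A multiplexed primary-cell system built on human umbilical vein endothelium was used, with chemical present for 24 h before reading. Cell-surface uPAR was detected by ELISA; signal change in either direction counted against DMSO.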

Experiment [8] is described as follows: BSK_3C_VCAM1: BioMAP Diversity Plus: 3C Assay for Vascular cell adhesion molecule 1 (VCAM1) Biomarker Activity (AID 2282999). Particulars: BioMAP 3C HUVEC, VCAM1 ELISA, cytokine-stimulated; actives raise or lower the signal. The procedure, abridged:
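Endothelial cells from human umbilical vein are treated with test chemical. At 24 h, VCAM-1 is measured by ELISA, and responses in either direction are fitted relative to DMSO.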
(ELISA stands for enzyme-linked immunosorbent assay.)

Experiment [9] can be described thus: BSK_4H_Eotaxin3: BioMAP Diversity Plus: 4H Assay for Eotaxin 3 Biomarker Activity (AID 2283000).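 On outcome: CCL26 protein level quantified by ELISA in parallel with SRB cytotoxicity check.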 Particulars: primary human endothelial cells (HUVEC); actives raise or lower the signal. The procedure, abridged: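 Eotaxin-3 (CCL26) levels were measured by ELISA in HUVEC primary cultures 24 h post-dosing. Gain or loss of signal was fitted in both directions, with DMSO serving as baseline and negative control.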

The target of experiment [10] is human Peroxisome Proliferator-activated Receptor delta (PPARd), PPARD (gene 5467) (UniProt Q03181). The experiment in a line: ATG_PPARd_TRANS: Attagene TRANS-FACTORIAL HepG2 Assay for human Peroxisome Proliferator-activated Receptor delta (PPARd) (AID 2283002; active means hit-call score of the fitted dose curve at least 0.9, where 1 is the maximum). In outline: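 Cell-based TRANS reporter: HepG2, transient MRTU transfection, 24 h exposure. Readout = reporter mRNA (RT-PCR/CE, 6-FAM). Gain-of-signal fit vs DMSO control.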
human Peroxisome Proliferator-activated Receptor delta (PPARd), PPARD (gene 5467), sequence (Q03181 whole entry, looked up): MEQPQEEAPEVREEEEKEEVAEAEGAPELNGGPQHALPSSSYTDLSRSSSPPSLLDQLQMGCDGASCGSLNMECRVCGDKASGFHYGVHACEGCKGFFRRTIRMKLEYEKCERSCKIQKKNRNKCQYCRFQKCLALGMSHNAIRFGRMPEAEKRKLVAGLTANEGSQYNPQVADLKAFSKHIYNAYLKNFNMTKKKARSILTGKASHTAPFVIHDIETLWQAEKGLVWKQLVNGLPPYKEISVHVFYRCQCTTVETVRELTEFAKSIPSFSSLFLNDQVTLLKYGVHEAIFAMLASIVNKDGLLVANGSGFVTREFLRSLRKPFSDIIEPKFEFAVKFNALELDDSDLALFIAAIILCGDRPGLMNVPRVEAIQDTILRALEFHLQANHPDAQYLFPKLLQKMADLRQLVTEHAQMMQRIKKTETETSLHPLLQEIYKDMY

Cellular tumor antigen p53 (Homo sapiens), sequence (P04637 whole entry, looked up): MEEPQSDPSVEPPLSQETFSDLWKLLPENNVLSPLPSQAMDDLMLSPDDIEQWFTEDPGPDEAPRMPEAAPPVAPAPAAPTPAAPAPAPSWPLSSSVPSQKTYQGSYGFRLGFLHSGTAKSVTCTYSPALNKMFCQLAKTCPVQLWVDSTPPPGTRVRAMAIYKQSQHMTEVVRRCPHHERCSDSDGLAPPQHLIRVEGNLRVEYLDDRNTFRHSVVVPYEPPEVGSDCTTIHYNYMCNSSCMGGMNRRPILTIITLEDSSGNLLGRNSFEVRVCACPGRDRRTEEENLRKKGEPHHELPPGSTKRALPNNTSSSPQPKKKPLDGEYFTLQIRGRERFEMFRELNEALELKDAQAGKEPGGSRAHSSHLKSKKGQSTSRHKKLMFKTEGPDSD

Take `COCCl`: the result in experiment [1], in [2], in [3], in experiment [4] and in experiment [5] was inactive.
With `O=S(=O)(C(Cl)(Cl)Cl)C(Cl)(Cl)Cl`, the AC50 (as a rule, the concentration at which the activity in the assay is half-maximal) in [1] is 15.6 µM (active); in experiment [2], 2.87 µM (active); in [3] it was 16.4 µM (active); in [4] it was 15.1 µM (active); in experiment [6] it was 1.11 µM (active); in [7], 1.24 µM (active). For the same compound, the AC50 is 2.08 µM (active) in [8] and 1.47 µM (active) in [9]. The call in [5] and in experiment [10] was inactive.
With `CCC[CH2][Sn]([CH2]CCC)([CH2]CCC)[CH2]CCC`, the AC50 in [1] was 11.1 µM (active); in experiment [2], 5.43 µM (active); in experiment [3], 11.1 µM (active); in experiment [4], 18.5 µM (active). In experiment [5], the compound was classed as inactive.
For `CC(C=O)Cc1ccc2c(c1)OCO2` (configuration not stated), the result in experiment [1], in experiment [2], in [3], in experiment [4], in experiment [6] and in experiment [7] was inactive. The outcome in experiment [8], in experiment [9], in experiment [5] and in experiment [10] was inactive.
For `COc1ccc([N+](=O)[O-])cc1O`, the compound was called inactive in experiment [1], in [2], in experiment [3], in experiment [4] and in experiment [5].
Consider `CCOc1cc(C=O)ccc1O`, for which the call in experiment [1], in experiment [2], in experiment [3], in experiment [4] and in experiment [5] was inactive.
Regarding `OC(Cc1ccccc1Cl)(Cn1[nH]cnc1=S)C1(Cl)CC1` (configuration not stated), the outcome in [1], in experiment [3], in experiment [6], in [8] and in experiment [10] was inactive. In addition, the AC50 in experiment [2] is 12.1 µM (active); in experiment [4], 75.7 µM (active); in experiment [7], 20 µM (active); in experiment [9], 20 µM (active).
`CCN(N=O)C(N)=O`: the compound was called inactive in experiment [1], in [2], in [3], in experiment [4] and in [5].
As for `Brc1ccc(Oc2c(Br)cc(Br)cc2Br)c(Br)c1`, the compound was called inactive in experiment [1], in experiment [2], in [3], in experiment [4] and in experiment [5].
On to `CS(=O)(=O)c1ccc(C(=O)C2C(=O)CCCC2=O)c(Cl)c1COCC(F)(F)F`, for which the compound was called inactive in experiment [1], in experiment [2], in experiment [3], in [4] and in [5].
For the compound `C[C@H]1C(=O)O[C@@H]2CCN3CC=C(COC(=O)[C@](C)(O)[C@]1(C)O)[C@H]23`, the compound was classed as inactive in experiment [1], in experiment [2], in experiment [3], in experiment [4] and in [5].
Regarding `CN(CCCC(O)c1cccnc1)N=O` (configuration not stated), the compound was called inactive in [1], in experiment [2], in experiment [3], in experiment [4] and in experiment [5].
On to `Nc1nc(=S)[nH][nH]1`, for which the call in experiment [1], in experiment [2], in [3], in experiment [4] and in experiment [5] was inactive.
On to `N#CCCC(Br)(C#N)CBr` (configuration not stated), for which the AC50 in [1] is 33.4 µM (active); in experiment [3], 50 µM (active); in experiment [4], 52.8 µM (active); in experiment [6], 7.47 µM (active); in [7] it was 5.36 µM (active); in experiment [8] it was 7.92 µM (active). Further, in experiment [9], the AC50 was 8.6 µM (active). Moreover, the call in experiment [2] and in [5] was inactive.
For the compound `CC(C)(COCC1CO1)COCC1CO1` (configuration not stated), the compound was called inactive in experiment [1], in experiment [3], in [4], in experiment [7], in experiment [8] and in experiment [9]. The call in experiment [10] was inactive. Moreover, the values for the AC50 in experiment [2] and in experiment [6] were 49.8 µM (active) and 3.97 µM (active), respectively.
`CCCCCCCCCCCCCCC(Br)C(=O)O` (configuration not stated): the AC50 is 50.4 µM (active) in [1], 30.1 µM (active) in experiment [2], 161 µM (active) in experiment [3] and 1.44 µM (active) in experiment [5]. The compound was called inactive in [4].
As for `CC(=Cc1ccccc1)[N+](=O)[O-]`, the AC50 in experiment [1] is 11.1 µM (active); in [2], 2.61 µM (active); in [4], 18 µM (active); in [5] it was 11.1 µM (active). For the same compound, the compound was called inactive in [3].
Take `Cc1cccc(C)c1NC(=O)CN1CCCC1=O`: the call in [1], in experiment [2], in experiment [3], in [4] and in experiment [5] was inactive.
`BrCC(Br)c1ccccc1` (configuration not stated): the compound was classed as inactive in [1], in [2], in experiment [3], in experiment [4] and in experiment [5].
For `Cc1ccc(OP(=O)(Oc2ccc(C)cc2C)Oc2ccc(C)cc2C)c(C)c1`, the AC50 in [1] is 25.9 µM (active); in experiment [2], 12.3 µM (active). The compound was classed as inactive in experiment [3], in experiment [4], in experiment [6], in [7], in [8] and in experiment [9]. For the same compound, the outcome in experiment [10] was inactive.
For `[Cl][Sn]([c]1ccccc1)([c]1ccccc1)[c]1ccccc1`, the AC50 is 0.232 µM (active) in [1]; 0.0785 µM (active) in experiment [2]; 0.25 µM (active) in experiment [3]; 0.167 µM (active) in [4]; 0.297 µM (active) in [6]; 0.141 µM (active) in experiment [7]. The AC50 in experiment [8] was 0.177 µM (active); in experiment [9], 0.0985 µM (active); in experiment [10] it was 0.249 µM (active).
`C=CCOC(N)=O`: the result in experiment [1], in [2], in experiment [3], in [4] and in experiment [10] was inactive.
As to `O=C(O)c1cc(I)cc(I)c1I`, the outcome in experiment [1], in experiment [3] and in experiment [4] was inactive. The AC50 in [2] was 100 µM (active); in [5], 17.3 µM (active).
Turning to `Cl[C@H]1OCCO[C@@H]1Cl`, the compound was classed as inactive in experiment [1], in [2], in experiment [3], in experiment [4] and in [5].
Take `N#Cc1ccccc1Cl`: the call in experiment [1], in [2], in [3], in [4], in experiment [5] and in [10] was inactive.
For the compound `CCOP(=S)(OCC)O/N=C(\C#N)c1ccccc1`, the result in experiment [1], in experiment [3], in experiment [4] and in [10] was inactive. Further, in experiment [2], the AC50 was 27.7 µM (active).
`Nc1ccc(-c2ccccc2)cc1`: the compound was called inactive in experiment [1], in experiment [3], in [4], in experiment [5] and in [10]. Also, the AC50 in [2] is 32 µM (active).
Take `CCCCCCCCCCBr`: the outcome in experiment [1], in experiment [3], in experiment [4] and in [5] was inactive. Also, the AC50 in [2] was 68.6 µM (active).
In the case of `CCN(CCO)CCO`, the call in experiment [1], in experiment [2], in experiment [3], in experiment [4] and in experiment [5] was inactive.
Take `O=CCCl`: the AC50 in experiment [1] was 32.7 µM (active); in experiment [2], 23.6 µM (active); in experiment [3], 26 µM (active). Also, the compound was called inactive in [4] and in [5].
